The record followed here is publication PMC8384837, “Expanding the binding specificity for RNA recognition by a PUF domain”.

Positions count from the first letter of the chain named.

What all share (test): yeast three-hybrid, YBZ-1, SC-Leu-His + 0.5 mM 3-AT, 4 days
Common to all, as to conditions: tags: N-Gal4 AD-HA kept; label: inside an RPR1-promoter hybrid RNA with tandem MS2 sites; ssRNA

Assay [1] concerns the target PUM1 PUF domain R3-TRW (Homo sapiens, UniProt Q14671 828-1176, C935T;Q939W). Put shortly: (§1)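 Repeat regions from input (SC-Leu) and selection (SC-Leu-His + 0.5 mM 3-AT) plates were PCR-amplified and Illumina-sequenced after four days of growth. The cells were strain YBZ-1 with a LexA–MS2 coat fusion and a HIS3 reporter, co-expressing Pumilio-1 PUF domain libraries and matching RNA elements from a centromeric plasmid. The interaction score is the log change in variant frequency from input to selection, taken in log2 with a pseudocount of 1 for absent variants.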

The target in assay [2] is PUM1 PUF domain R8-LFK (Homo sapiens, UniProt Q14671 828-1176, N1122L;Y1123F;Q1126K). A digest of the protocol:
as §1

Assay [3] has as its target PUM1 PUF domain R3-SRT (Homo sapiens, UniProt Q14671 828-1176, C935S;Q939T). A digest of the protocol: as §1
For assay [4], the target named is PUM1 PUF domain R4-CMC (Homo sapiens, UniProt Q14671 828-1176, N971C;H972M;Q975C). A digest of the protocol: as §1
Assay [5] deals with T1, PUM1 PUF domain R6-RHS (Homo sapiens, UniProt Q14671 828-1176, N1043R;Y1044H;Q1047S).
T1 sequence: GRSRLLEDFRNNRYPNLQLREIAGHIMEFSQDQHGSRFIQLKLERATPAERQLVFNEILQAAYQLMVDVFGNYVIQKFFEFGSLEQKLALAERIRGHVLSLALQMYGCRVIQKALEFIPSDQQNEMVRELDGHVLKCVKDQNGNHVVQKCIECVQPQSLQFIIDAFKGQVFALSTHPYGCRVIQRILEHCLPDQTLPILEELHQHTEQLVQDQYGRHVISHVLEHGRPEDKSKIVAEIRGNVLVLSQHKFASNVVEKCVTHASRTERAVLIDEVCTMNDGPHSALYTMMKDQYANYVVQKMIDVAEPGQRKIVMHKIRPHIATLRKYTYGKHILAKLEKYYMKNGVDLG
Put shortly: as §1

Assay [6] addresses T2, PUM1 PUF domain R6-LYV (Homo sapiens, UniProt Q14671 828-1176, N1043L;Q1047V).
T2 sequence: T1 sequence with R216L, H217Y, S220V
Put shortly:
as §1

In assay [7] the target is PUM1 PUF domain R5-RNG (Homo sapiens, UniProt Q14671 828-1176, C1007R;R1008N;Q1011G). Put shortly:
as §1

Assay [8] concerns the target PUM1 PUF domain R3-TFG (Homo sapiens, UniProt Q14671 828-1176, C935T;R936F;Q939G). A digest of the protocol: as §1
In assay [9] the target is PUM1 PUF domain R7-KPV (Homo sapiens, UniProt Q14671 828-1176, S1079K;N1080P;E1083V). A digest of the protocol: as §1
Assay [10] has as its target PUM1 PUF domain R7-KWK (Homo sapiens, UniProt Q14671 828-1176, S1079K;N1080W;E1083K). Put shortly: as §1
The target in assay [11] is PUM1 PUF domain R1-KVI (Homo sapiens, UniProt Q14671 828-1176, S863K;R864V;Q867I). Put shortly:
as §1

Assay [12] deals with PUM1 PUF domain R3-RSW (Homo sapiens, UniProt Q14671 828-1176, C935R;R936S;Q939W). Put shortly: as §1
The target of assay [13] is PUM1 PUF domain R3-VSK (Homo sapiens, UniProt Q14671 828-1176, C935V;R936S;Q939K). A digest of the protocol:
as §1

The target of assay [14] is PUM1 PUF domain R3-RTI (Homo sapiens, UniProt Q14671 828-1176, C935R;R936T;Q939I). A digest of the protocol: as §1

On to “GGCUAGAACUAGUGGAUCCCCCGGCGCCCGGCGGCUCGAGCCCGGGUAAGUGUAAAUAGUCUGCAUGCCGCCGGGCGCCAUGCCUGCAGGUCGACUCUAGAAAACAUG”, for which the binding signal is 4.35 log2 enrichment (interaction score) in assay [1]; 4.86 log2 enrichment (interaction score) in [2]; 4.56 log2 enrichment (interaction score) in [3]; 2.5 log2 enrichment (interaction score) in [4]; 2.73 log2 enrichment (interaction score) in assay [5]; 2.81 log2 enrichment (interaction score) in [6].
As for “GGCUAGAACUAGUGGAUCCCCCGGCGCCCGGCGGCUCGAGCCCGGGUAAGUGUCAAUAGUCUGCAUGCCGCCGGGCGCCAUGCCUGCAGGUCGACUCUAGAAAACAUG”, the binding signal in assay [7] was 2.64 log2 enrichment (interaction score).
The same measure, in the same setting: as for “GGCUAGAACUAGUGGAUCCCCCGGCGCCCGGCGGCUCGAGCCCGGGUAAGUGUUAAUAGUCUGCAUGCCGCCGGGCGCCAUGCCUGCAGGUCGACUCUAGAAAACAUG”, the figure is 4.63 log2 enrichment (interaction score).
Consider “GGCUAGAACUAGUGGAUCCCCCGGCGCCCGGCGGCUCGAGCCCGGGUAAGUGUAACUAGUCUGCAUGCCGCCGGGCGCCAUGCCUGCAGGUCGACUCUAGAAAACAUG”, for which the binding signal in assay [8] was 0.95 log2 enrichment (interaction score).
On to “GGCUAGAACUAGUGGAUCCCCCGGCGCCCGGCGGCUCGAGCCCGGGUAAGUUUAAAUAGUCUGCAUGCCGCCGGGCGCCAUGCCUGCAGGUCGACUCUAGAAAACAUG”, for which the binding signal in assay [9] is 4.82 log2 enrichment (interaction score).
Turning to “GGCUAGAACUAGUGGAUCCCCCGGCGCCCGGCGGCUCGAGCCCGGGUAAGUCUAAAUAGUCUGCAUGCCGCCGGGCGCCAUGCCUGCAGGUCGACUCUAGAAAACAUG”, the binding signal in assay [9] was 4.07 log2 enrichment (interaction score); in assay [10], 2.57 log2 enrichment (interaction score).
As to “GGCUAGAACUAGUGGAUCCCCCGGCGCCCGGCGGCUCGAGCCCGGGUAAGUGUAAAUGGUCUGCAUGCCGCCGGGCGCCAUGCCUGCAGGUCGACUCUAGAAAACAUG”, the binding signal in assay [11] is 2.15 log2 enrichment (interaction score).
With “GGCUAGAACUAGUGGAUCCCCCGGCGCCCGGCGGCUCGAGCCCGGGUAAGUGUAAUUAGUCUGCAUGCCGCCGGGCGCCAUGCCUGCAGGUCGACUCUAGAAAACAUG”, the binding signal in assay [1] is 0.56 log2 enrichment (interaction score); in assay [3], 1.65 log2 enrichment (interaction score); in assay [12] it was 3.81 log2 enrichment (interaction score); in assay [8], 2.64 log2 enrichment (interaction score); in [13] it was 3.36 log2 enrichment (interaction score); in assay [14] it was 3.21 log2 enrichment (interaction score).
As to “GGCUAGAACUAGUGGAUCCCCCGGCGCCCGGCGGCUCGAGCCCGGGUAAGCGUAAAUAGUCUGCAUGCCGCCGGGCGCCAUGCCUGCAGGUCGACUCUAGAAAACAUG”, the binding signal in assay [2] was 5.27 log2 enrichment (interaction score).
